In PubChem BioAssay (NCI):
This is part of a sample that, as a whole, favours compounds with a hit. Of some 83,000 tested, about 20% had one in any assay.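 In brief: 96-well plates, 48 h treatment, single concentration, percent growth endpoint.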 A number with no mark means an inactive call. Calls of active or inactive are those of the source.

Tested on: NCI-H226 lung
Experiment: NCI-60 one-dose screen, 48 h (100 = growth as untreated, 0 = no growth, -100 = all killed)
Conditions: 10 µM
Procedure: Growth inhibition of the NCI-H226 human Non-Small Cell Lung tumor cell line is measured as a screen for anti-cancer activity. Cells are grown in 96 well plates and exposed to the test compound for 48 hours. Compounds are tested at a single concentration, which is 10^-5 M for most compounds. The reported endpoint is percent growth (GI% or GIPRCNT), where numbers from 0 - 100% represent growth inhibition, and numbers from -100% - 0 represent cell death. For example, a value of 40 represents 60% growth inhibition. A value of 0 means no net growth occurred over the course of the experiment. A value of -40 indicates 40% of cells at the beginning of the experiment died by the end of the experiment. A value of -100 means all cells are dead at the end of the experiment.
NCI-60 Human Tumor Cell Lines Screen was performed using the standard one-dose NCI protocol, which is described in more detail at https://dtp.cancer.gov/discovery_development/nci-60/default.htm.
Compounds with GIPRCNT values below 10 were considered active. Activity score was based on GIPRCNT using the following formula: […]
Score is 0 for GIPRCNT values of 100 or above, 50 for GIPRCNT values of 0, and 100 for GIPRCNT values of -100.

Going from `Cc1nc2c(ccc3ccccc32)s1` to `O=c1cc(-c2ccccc2)oc2c1ccc1ccccc12`, the growth falls from 109% to 86.3%.

Going from `C=CCNC(=O)c1ccc(OC)cc1` to `COC(=O)c1cccc(Br)c1`, the growth rises from 99.4% to 106%.

Going from `O=C1C=C(Nc2ccc([N+](=O)[O-])cc2)c2ccccc2C1=O` to `N#CC(=Nc1cccc(F)c1)C1=C(O)c2ccccc2C1=O`, the growth rises from 77.6% to 79.6%.

Going from `N#CCCN(CCCN1CCOCC1)CN1C(=O)c2ccccc2C1=O` to `CCN(CC)CCNc1ccc(CO)c2sc3ccccc3c(=O)c12`, the growth falls from 97.9% to 35.9%.

Compared with `Cc1cc(C(C)(C)C)cc(C)c1Br`, `CC(=O)NCc1cc(C)c(C)cc1C` is lower in growth: 111% for the first, 93.4% for the second.

First: O=[N+]([O-])c1ccc(-c2noc(-c3cccs3)n2)cc1
Second: c1csc(-c2cc(-c3cc(-c4cccs4)[nH]n3)n[nH]2)c1
The growth of the first is higher: 86.3% for the first, 79.1% for the second.

Compared with `Cc1cc(N2CCC(N3CCCC3)CC2)nc(/N=C(\N)Nc2ccc(Cl)c(Cl)c2)n1`, `COC(=O)c1cc(-c2ccc(Cl)c(Cl)c2)[nH]c(=O)c1C#N` is higher in growth: 84.6% for the first, 94.6% for the second.

First: CC1NC(=O)NC1CCCCCC(=O)O (stereo not given)
Second: CCCCC(CC)COC(C)=O (stereo not given)
The growth of the first is lower: 103% for the first, 105% for the second.

Going from `O=C(N/N=C\c1cc(Br)cc(Br)c1O)N/N=C/c1cc(Br)cc(Br)c1O` to `O=C1OC[C@H]2[C@H](c3ccc(O)c(O)c3)c3cc(O)c(O)cc3C[C@H]12`, the growth rises from 50.6% to 116%.

First: O=C(Cc1nc2ccc([N+](=O)[O-])cc2nc1CC(=O)c1ccccc1)c1ccccc1
Second: O=C(/C=C/C(=O)c1ccccc1)c1ccccc1
The growth of the first is lower: 68% for the first, 107% for the second.

Going from `COS(=O)(=O)c1ccc(Br)cc1` to `O=S(=O)(O)c1ccc(Cl)c(Cl)c1`, the growth rises from 101% to 111%.

First: c1ccc(Cc2ccccc2)cc1
Second: c1ccc(Sc2ccccc2)cc1
The growth of the first is higher: 112% for the first, 103% for the second.

First: O=C(O)[C@@H]1[C@H]2C[C@H]3c4[nH]c5ccccc5c4CCN3C[C@@H]2CC[C@@H]1O
Second: COc1ccccc1N1CCN(C(=S)Nc2ccccc2)CC1
The growth of the first is higher: 103% for the first, 99.4% for the second.

`N#CCCc1ccc(O)cc1` and `Oc1ccccc1O` are the same in growth: 102% for the first, 102% for the second.

First: O=C1Cc2cc(O)ccc2O1
Second: COc1ccc(OC)c(/C=C2\CCc3ccccc3C2=O)c1
The growth of the first is higher: 103% for the first, 76.5% for the second.

Compared with `CC(=O)C1CCCCC1`, `C/C(=N\O)C1(O)CCCCC1` is higher in growth: 89.9% for the first, 97.7% for the second.

Compared with `CCOc1ccccc1/C=N/Nc1nc2ccccc2o1`, `CCOc1ccc(/C=C/C(=O)c2ccccc2)cc1` is higher in growth: 103% for the first, 114% for the second.

Compared with `CCCNc1ccc(C2=NCCCN2)cc1`, `CCCC[P+](c1ccccc1)(c1ccccc1)c1ccccc1` is lower in growth: 104% for the first, 67% for the second.

First: N#CC1(Nc2ccc3c4c(cccc24)CC3)CCCCC1
Second: CC(CC(=O)c1ccccc1)c1ccccc1 (stereo not given)
The growth of the first is lower: 81.8% for the first, 98.4% for the second.

Work on `COC(=O)/C=C/C(=O)NC(N)=O` yielded a growth of 94.1%.

In the case of `CC(=O)c1sc2c(c1OC(=O)c1ccc(Cl)cc1Cl)c(=O)n(-c1ccccc1)c(=S)n2-c1ccccc1`, the growth is reported as 3.85% (active).
